According to the supplement of paper PMC10849652:
About 8,800 targets were measured; listed, in parts, are those with a hit and a random draw of the rest. About 0.5% of all pairs of compound and target were hits.

What was measured:
Experiment in all cases: log2 fold change, soluble protein after heating vs DMSO (PISA); higher = thermal stabilisation; K562 lysate, 10 uM; active = over 0.2 and 3.5 SD of the protein, either way, in both replicates (recomputed)
[1] = compound: CCCS(=O)(=O)Nc1ccc(F)c(C(=O)c2c[nH]c3ncc(-c4ccc(Cl)cc4)cc23)c1F [vemurafenib]
How it was run: (§1)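 K562 pellets were dounce-homogenised in PBS pH 7.4 containing 1 mM MgCl2, and the crude extract, at 1 mg/mL protein, was exposed to 10 μM compound for 30 min. Aliquots were heated for 3 min across 48°C-58°C, pooled, brought to 0.5% NP-40 at 4°C and spun at 21,000xg for 90 min, with the supernatant taken as soluble protein. TMTpro 16plex LC-MS/MS with equalised channel sums quantified that protein. Values are log-two fold changes in thermal stability relative to solvent controls, taken from duplicates.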

[2] = compound: CCCS(=O)(=O)Nc1ccc(F)c(C(=O)c2c[nH]c3ncc(Cl)cc23)c1F
How it was run: as §1

[3] = compound: CCN(CCCOc1ccc2c(Nc3cc(CC(=O)Nc4cccc(F)c4)[nH]n3)ncnc2c1)CCOP(=O)(O)O [barasertib]
How it was run: as §1

[4] = compound: CC[C@@H]1C(=O)N(C)c2cnc(Nc3ccc(C(=O)NC4CCN(C)CC4)cc3OC)nc2N1C1CCCC1
How it was run: as §1

[5] = compound: CC[C@@H]1C(=O)N(C)c2cnc(Nc3ccc(C(=O)N[C@H]4CC[C@H](N5CCN(CC6CC6)CC5)CC4)cc3OC)nc2N1C(C)C [volasertib]
How it was run: as §1

[6] = compound: CCn1c(C(=O)N(C2CC2)C2CC2)cc2c3c(ncn3C)c(Nc3cc(C)n(C)n3)nc21
How it was run: as §1

[7] = compound: CCn1cc(-c2ccnc3[nH]c(-c4cccc(CN(C)C)c4)cc23)c(-c2ccc(NC(=O)N(C)C)cc2)n1
How it was run: as §1

[8] = compound: CN1CCC(CNc2ccc3ncc(-c4cccc(OC(F)(F)F)c4)n3n2)CC1
How it was run: as §1

[9] = compound: CN1CCN(CCOc2cc(OC3CCOCC3)c3c(Nc4c(Cl)ccc5c4OCO5)ncnc3c2)CC1 [saracatinib]
How it was run: as §1

[10] = compound: CN1CCN(c2nc(C3=C(c4c[nH]c5ccccc45)C(=O)NC3=O)c3ccccc3n2)CC1 [sotrastaurin]
How it was run: as §1

[11] = compound: CN1CC[C@H](c2c(O)cc(O)c3c(=O)cc(-c4ccccc4Cl)oc23)[C@H](O)C1 [alvocidib]
How it was run: as §1

[12] = compound: CN1CCc2c(c3ccccc3n2Cc2ccc(C(=O)NO)cc2)C1 [Tubastatin A]
How it was run: as §1

[13] = compound: CNC(=O)C1=CC=CC=C1NC2=NC(=NC=C2Cl)NC3=C(C=C(C=C3)N4CCOCC4)OC
How it was run: as §1

[14] = compound: CNC(=O)c1ccc(Nc2ncc(C(F)(F)F)c(NCc3nccnc3N(C)S(C)(=O)=O)n2)cc1 [defactinib]
How it was run: as §1

[15] = compound: CNc1nc(-c2ccc3c(N)n[nH]c3c2)cc(N2C[C@@H](C(=O)NC3CCCCC3)CC[C@H]2C)n1
How it was run: as §1

[16] = compound: COC(=O)N[C@@H](C)CNc1nccc(-c2cn(C(C)C)nc2-c2cc(Cl)cc(NS(C)(=O)=O)c2F)n1 [encorafenib]
How it was run: as §1

[17] = compound: COC(=O)[C@H](CCSC)NC(=O)C1=C(C=C(C=C1)NC[C@H](CS)N)C2=CC=CC=C2
How it was run: as §1

[18] = compound: COc1cc(Nc2ncc3c(n2)-c2ccc(Cl)cc2C(c2c(F)cccc2OC)=NC3)ccc1C(=O)O [alisertib]
How it was run: as §1

[19] = compound: COc1cc2nc(-c3cc(F)ccc3O)nc(N[C@@H]3CNC[C@H]3C(C)(C)O)c2cc1OC
How it was run: as §1

[20] = compound: COc1cc2ncnc(Nc3ccc(F)c(Cl)c3)c2cc1OCCCN1CCOCC1 [gefitinib]
How it was run: as §1

Measured: log2 fold change

AURKA (UniProt O14965)
Chain of UniProt O14965 (O14965 whole entry, looked up): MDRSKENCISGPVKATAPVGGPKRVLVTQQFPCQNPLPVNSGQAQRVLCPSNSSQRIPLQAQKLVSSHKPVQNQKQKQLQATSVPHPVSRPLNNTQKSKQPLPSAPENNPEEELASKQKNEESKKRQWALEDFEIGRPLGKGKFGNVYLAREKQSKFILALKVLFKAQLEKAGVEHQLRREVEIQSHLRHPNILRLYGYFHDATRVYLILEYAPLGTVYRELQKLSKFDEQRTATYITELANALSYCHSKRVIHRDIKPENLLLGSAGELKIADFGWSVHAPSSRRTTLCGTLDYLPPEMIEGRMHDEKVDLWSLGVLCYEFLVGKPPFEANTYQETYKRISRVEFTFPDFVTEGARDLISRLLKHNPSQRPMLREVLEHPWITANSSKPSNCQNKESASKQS
active: [3] 0.763 | [7] 0.719
inactive: [1] 0.088 | [2] 0.068 | [4] -0.062 | [5] -0.015 | [6] -0.009 | [8] 0.096 | [9] 0.008 | [10] 0.028 | [11] -0.006 | [12] 0.03 | [13] 0.586 | [14] 0.425 | [15] 0.094 | [16] -0.068 | [17] 0.002 | [18] 0.436 | [19] -0.023 | [20] -0.101

C18orf32 (UniProt Q8TCD1)
Chain of UniProt Q8TCD1 (Q8TCD1 whole entry, looked up): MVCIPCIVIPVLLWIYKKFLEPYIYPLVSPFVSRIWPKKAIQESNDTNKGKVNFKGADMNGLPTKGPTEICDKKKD
inactive: [1] 0.164 | [2] -0.044 | [3] -0.019 | [4] 0.125 | [5] 0.054 | [6] 0.054 | [7] -0.073 | [8] 0 | [9] 0.006 | [10] -0.112 | [11] 0.049 | [12] 0.035 | [13] 0.084 | [14] 0.144 | [15] 0 | [16] 0.168 | [17] -0.316 | [18] 0.043 | [19] -0.019 | [20] -0.249

BNIP1 (UniProt Q12981)
Chain of UniProt Q12981 (Q12981 whole entry, looked up): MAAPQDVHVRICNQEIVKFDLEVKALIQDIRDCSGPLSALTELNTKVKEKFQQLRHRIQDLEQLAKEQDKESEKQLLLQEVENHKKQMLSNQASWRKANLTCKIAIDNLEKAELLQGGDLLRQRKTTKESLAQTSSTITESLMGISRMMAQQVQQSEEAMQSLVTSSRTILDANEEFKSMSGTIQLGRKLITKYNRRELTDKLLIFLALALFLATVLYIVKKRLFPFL
inactive: [1] 0.024 | [2] 0 | [3] 0.057 | [4] -0.032 | [5] -0.054 | [6] -0.013 | [8] -0.204 | [9] 0.032 | [10] 0.006 | [11] 0.231 | [12] -0.045 | [13] 0.055 | [14] 0 | [15] -0.014 | [16] 0.095 | [17] -0.037 | [18] 0.004 | [19] 0.004 | [20] -0.018
active: [7] 0.287

ATP5PF isoform 2 (UniProt P18859)
Chain of UniProt P18859 (P18859 whole entry, looked up): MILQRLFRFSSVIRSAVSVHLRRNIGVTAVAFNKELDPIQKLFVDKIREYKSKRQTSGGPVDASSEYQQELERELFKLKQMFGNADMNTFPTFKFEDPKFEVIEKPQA
inactive: [1] 0.083 | [2] -0.023 | [3] 0.064 | [4] 0.076 | [5] 0.133 | [6] 0.076 | [8] -0.205 | [9] -0.024 | [10] -0.067 | [11] 0.203 | [12] 0.146 | [13] 0.042 | [14] 0.071 | [15] -0.022 | [16] 0.014 | [17] -0.061 | [18] -0.005 | [19] 0.01 | [20] -0.173
active: [7] 0.663

CDK13 (UniProt Q14004)
Chain of UniProt Q14004 (Q14004 whole entry, looked up): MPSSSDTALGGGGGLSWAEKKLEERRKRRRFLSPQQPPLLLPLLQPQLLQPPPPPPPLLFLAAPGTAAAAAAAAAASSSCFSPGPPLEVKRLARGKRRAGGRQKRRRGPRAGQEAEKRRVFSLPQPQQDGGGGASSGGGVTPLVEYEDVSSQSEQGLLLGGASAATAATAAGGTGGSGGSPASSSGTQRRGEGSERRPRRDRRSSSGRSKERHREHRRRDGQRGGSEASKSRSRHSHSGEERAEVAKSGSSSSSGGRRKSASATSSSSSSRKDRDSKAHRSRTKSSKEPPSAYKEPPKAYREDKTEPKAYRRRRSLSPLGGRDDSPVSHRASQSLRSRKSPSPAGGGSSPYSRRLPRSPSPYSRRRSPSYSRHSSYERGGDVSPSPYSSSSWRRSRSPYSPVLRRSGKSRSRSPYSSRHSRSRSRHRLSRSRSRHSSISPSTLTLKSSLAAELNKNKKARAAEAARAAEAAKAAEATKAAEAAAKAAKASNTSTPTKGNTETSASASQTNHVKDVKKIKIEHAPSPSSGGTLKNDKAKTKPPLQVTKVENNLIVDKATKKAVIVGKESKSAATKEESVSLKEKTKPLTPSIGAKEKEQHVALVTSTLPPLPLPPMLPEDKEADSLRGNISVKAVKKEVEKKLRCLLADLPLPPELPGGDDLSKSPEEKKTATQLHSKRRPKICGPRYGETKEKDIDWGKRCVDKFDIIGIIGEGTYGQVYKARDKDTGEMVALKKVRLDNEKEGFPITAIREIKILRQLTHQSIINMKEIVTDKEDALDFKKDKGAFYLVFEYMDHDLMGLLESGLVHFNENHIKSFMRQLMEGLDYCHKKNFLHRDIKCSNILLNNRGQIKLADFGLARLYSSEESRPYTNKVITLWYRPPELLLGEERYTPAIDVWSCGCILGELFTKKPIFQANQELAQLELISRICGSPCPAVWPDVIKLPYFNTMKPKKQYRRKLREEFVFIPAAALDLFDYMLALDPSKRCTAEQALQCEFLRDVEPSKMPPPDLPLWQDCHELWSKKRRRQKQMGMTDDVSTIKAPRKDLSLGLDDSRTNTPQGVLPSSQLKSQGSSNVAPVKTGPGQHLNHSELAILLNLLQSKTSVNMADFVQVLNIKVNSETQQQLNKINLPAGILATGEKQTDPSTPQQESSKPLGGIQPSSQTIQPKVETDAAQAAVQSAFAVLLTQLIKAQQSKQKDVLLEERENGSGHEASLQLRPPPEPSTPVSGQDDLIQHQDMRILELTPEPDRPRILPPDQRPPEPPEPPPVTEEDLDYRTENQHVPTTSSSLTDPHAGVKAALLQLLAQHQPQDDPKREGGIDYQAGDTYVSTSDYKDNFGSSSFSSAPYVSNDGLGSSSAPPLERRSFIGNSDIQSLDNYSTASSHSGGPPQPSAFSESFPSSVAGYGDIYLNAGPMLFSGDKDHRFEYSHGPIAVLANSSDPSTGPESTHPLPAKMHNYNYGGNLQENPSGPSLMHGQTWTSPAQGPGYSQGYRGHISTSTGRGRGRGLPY
active: [11] 0.287
inactive: [1] -0.124 | [2] -0.031 | [3] -0.061 | [4] 0.002 | [5] -0.123 | [6] 0.106 | [7] -0.09 | [8] 0.04 | [9] 0.074 | [10] -0.036 | [12] -0.1 | [13] -0.044 | [14] 0.139 | [15] -0.184 | [16] -0.005 | [17] -0.033 | [18] 0.043 | [19] 0.078 | [20] 0.007

CHD1L (UniProt Q86WJ1)
Chain of UniProt Q86WJ1 (Q86WJ1 whole entry, looked up): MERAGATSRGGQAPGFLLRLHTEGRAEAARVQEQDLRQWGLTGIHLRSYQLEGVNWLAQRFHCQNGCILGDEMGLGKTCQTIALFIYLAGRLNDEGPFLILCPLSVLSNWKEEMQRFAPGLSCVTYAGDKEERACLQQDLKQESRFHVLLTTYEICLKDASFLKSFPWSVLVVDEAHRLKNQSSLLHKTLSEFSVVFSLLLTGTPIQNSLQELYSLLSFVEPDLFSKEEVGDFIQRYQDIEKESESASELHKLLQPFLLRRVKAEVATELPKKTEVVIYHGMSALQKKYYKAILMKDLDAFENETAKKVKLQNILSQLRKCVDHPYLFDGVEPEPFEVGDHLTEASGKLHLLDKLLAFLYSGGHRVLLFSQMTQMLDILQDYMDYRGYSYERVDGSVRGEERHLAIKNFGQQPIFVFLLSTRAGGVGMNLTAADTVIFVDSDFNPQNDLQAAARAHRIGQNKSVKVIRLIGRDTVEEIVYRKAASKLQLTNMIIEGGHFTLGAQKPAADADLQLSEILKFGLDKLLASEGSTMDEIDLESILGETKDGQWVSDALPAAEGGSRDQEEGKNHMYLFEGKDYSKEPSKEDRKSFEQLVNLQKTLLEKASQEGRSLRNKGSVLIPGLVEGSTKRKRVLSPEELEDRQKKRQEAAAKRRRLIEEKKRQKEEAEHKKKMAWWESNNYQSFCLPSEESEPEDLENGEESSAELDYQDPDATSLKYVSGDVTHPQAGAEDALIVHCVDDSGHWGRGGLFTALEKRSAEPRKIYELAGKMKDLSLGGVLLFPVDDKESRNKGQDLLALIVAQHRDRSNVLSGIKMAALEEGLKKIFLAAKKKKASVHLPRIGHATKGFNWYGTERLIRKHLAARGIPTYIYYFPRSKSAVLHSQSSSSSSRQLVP
inactive: [1] 0.033 | [2] 0.011 | [3] 0.062 | [4] -0.029 | [5] -0.09 | [6] 0.024 | [7] -0.053 | [8] -0.054 | [9] 0 | [10] -0.001 | [11] 0.012 | [12] -0.16 | [13] -0.003 | [14] -0.001 | [15] -0.025 | [16] 0.013 | [17] 0.114 | [18] 0.018 | [19] -0.002 | [20] 0.006

ATP6V1B1 (UniProt P15313)
Chain of UniProt P15313 (P15313 whole entry, looked up): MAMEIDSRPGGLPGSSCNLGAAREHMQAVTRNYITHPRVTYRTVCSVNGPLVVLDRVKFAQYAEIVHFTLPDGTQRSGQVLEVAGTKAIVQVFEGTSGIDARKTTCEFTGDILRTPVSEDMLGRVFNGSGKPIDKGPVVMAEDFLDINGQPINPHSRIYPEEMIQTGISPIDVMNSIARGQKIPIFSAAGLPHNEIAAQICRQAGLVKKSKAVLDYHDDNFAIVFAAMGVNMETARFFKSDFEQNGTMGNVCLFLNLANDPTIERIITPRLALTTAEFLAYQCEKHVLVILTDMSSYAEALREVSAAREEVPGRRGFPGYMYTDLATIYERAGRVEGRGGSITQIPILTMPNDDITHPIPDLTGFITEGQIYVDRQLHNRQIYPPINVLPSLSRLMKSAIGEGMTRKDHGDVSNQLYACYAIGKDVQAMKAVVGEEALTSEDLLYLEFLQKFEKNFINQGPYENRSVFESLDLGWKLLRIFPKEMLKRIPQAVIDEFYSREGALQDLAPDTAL
active: [7] -0.288
inactive: [1] -0.009 | [2] -0.013 | [3] -0.012 | [4] 0.016 | [5] 0.03 | [6] 0.006 | [8] 0.158 | [9] -0.006 | [10] 0.006 | [11] -0.118 | [12] 0.095 | [13] 0.018 | [14] -0.005 | [15] 0.031 | [16] -0.032 | [17] 0.017 | [18] 0.023 | [19] 0.009 | [20] -0.033

BMS1 (UniProt Q14692)
Chain of UniProt Q14692 (Q14692 whole entry, looked up): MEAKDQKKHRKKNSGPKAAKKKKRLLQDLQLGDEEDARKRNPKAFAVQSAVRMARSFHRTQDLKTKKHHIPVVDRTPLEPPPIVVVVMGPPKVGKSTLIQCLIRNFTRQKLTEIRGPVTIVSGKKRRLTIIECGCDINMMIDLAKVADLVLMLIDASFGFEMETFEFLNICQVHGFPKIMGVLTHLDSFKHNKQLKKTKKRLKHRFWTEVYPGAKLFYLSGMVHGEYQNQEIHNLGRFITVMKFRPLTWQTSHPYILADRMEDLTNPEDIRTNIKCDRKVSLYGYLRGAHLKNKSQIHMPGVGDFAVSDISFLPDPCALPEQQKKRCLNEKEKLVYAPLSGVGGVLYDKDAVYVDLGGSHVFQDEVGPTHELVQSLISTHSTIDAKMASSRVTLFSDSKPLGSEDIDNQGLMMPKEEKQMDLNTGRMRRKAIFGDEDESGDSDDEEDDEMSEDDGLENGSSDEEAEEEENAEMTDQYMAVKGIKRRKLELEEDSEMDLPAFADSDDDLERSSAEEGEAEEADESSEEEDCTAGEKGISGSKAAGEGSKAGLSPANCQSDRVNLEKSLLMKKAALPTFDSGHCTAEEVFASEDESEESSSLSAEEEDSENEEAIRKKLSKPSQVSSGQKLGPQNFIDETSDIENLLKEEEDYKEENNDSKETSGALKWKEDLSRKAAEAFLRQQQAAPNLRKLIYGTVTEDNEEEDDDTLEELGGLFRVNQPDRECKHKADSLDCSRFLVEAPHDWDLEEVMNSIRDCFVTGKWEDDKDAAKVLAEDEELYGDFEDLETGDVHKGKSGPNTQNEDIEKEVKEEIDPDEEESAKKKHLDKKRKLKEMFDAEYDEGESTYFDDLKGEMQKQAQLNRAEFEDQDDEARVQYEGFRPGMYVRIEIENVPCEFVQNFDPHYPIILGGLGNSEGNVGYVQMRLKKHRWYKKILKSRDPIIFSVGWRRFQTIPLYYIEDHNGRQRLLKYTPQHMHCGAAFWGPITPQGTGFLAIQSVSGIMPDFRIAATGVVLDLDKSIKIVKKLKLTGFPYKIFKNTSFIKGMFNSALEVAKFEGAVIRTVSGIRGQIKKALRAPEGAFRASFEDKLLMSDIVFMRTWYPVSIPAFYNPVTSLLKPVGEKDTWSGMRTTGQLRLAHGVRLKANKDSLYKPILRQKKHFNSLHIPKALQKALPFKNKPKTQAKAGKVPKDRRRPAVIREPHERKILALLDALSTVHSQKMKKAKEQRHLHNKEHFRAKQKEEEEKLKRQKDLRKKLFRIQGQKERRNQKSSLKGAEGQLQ
inactive: [1] -0.038 | [2] 0.023 | [3] 0.127 | [4] -0.027 | [5] -0.018 | [6] 0.012 | [7] -0.054 | [8] 0.006 | [9] -0.004 | [10] 0.005 | [11] -0.016 | [12] -0.024 | [13] 0.042 | [14] 0.053 | [15] 0.007 | [16] 0.075 | [17] 0.01 | [18] 0.035 | [19] -0.01 | [20] -0.042
